# Screening results as filed in PubChem.
# TDP-43 yeast inh = qHTS of TDP-43 Inhibitors; Potency, µM (titrated, usually from 46.1 µM), without a hit: at the top dose growth rescue (activation), hits mostly activators; 410,000 tested, 1.8% active; TDP-43 expressing yeast growth rescue, BacTiter-Glo, 24 h; note: % of control where 0% means no effect; nearly all actives have a fitted effect of over 50% in size
#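 Yeast cells expressing TDP-43 under galactose induction are exposed to compounds for 24 hr at 30 deg C. BacTiter-Glo luminescence measures growth, so protective compounds score as activators.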
# Abeta yeast res = qHTS for compounds that reverse cellular toxicity of Amyloid beta (A-beta) peptide in yeast: Primary Screen | yeast expressing A-beta42, growth rescue, OD600, 48 h; response scale: 0% DMSO, 100% iron-clioquinol control | Potency, µM (highest dose often 46.1 µM), most hits filed as activators | 410,000 tested, 0.063% active | AID 1347071, 2019; note: nearly all actives have a fitted effect of over 55% in size
#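 Growth rescue measured by 600 nm absorbance after 48 h yeast culture at 30 C with compound. Values normalized between DMSO and an equimolar ferric chloride plus clioquinol control.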
# aSyn rescue = qHTS of alpha-syn Inhibitors | Yeast expressing alpha-synuclein, growth rescue, BacTiter-Glo, 24 h | Potency, µM (titrated, usually from 46.1 µM), for the others: top-dose growth rescue (activation), actives largely listed as activators | 370,000 tested, 0.14% active; note: % of control where 0% means no effect; nearly all actives have a fitted effect of over 65% in size
#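 Galactose-induced alpha-syn yeast (OD600=0.02, raffinose-pregrown) + pinned cpd, 24 hr, 30 deg C; growth by BacTiter-Glo luminescence. Growth restoration scores as activation.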
# MmCpn inh = Inhibitors of TCP-1 ring complex (TRiC) of Methanococcus maripaludis (MmCpn): qHTS | purified Mm-Cpn ATPase, ADP Transcreener TR-FRET | Potency, µM (highest dose often 76.9 µM), for inactives: at the highest dose activity, negative = inhibition, most hits filed as inhibitors | Chaperonin Mm-Cpn (Methanococcus maripaludis) | 330,000 tested, 0.031% active; note: % is set by controls: 0 for no effect and ±100 for the full control effect; nearly all actives have a fitted effect of over 80% in size
#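 Measured: ADP formation by purified Mm-CPN. Conditions: 25 nM protein, 10 uM ATP, Tris pH 7.4 with Mg2+, K+ and DTT, 37°C for 30 min. Detection: Transcreener HTRF after 30 min at room temperature.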
# FUS suppressor = qHTS for Suppressors of FUS Proteinopathy: Primary screen using FUS-linked yeast assay | 390,000 tested, 0.24% active | Potency, µM (doses to about 76.6 µM), most hits filed as activators | S. cerevisiae FUS-expressing, growth rescue, OD600, 24 h;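 note: plate controls were DMSO vehicle for no effect and reference control for full effect; nearly all actives have a fitted effect of over 55% in size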
#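 Toxicity suppression screen in FUS-yeast. Cells induced with 2% galactose, starting OD 0.005, treated 24hr at 30C with compounds at multiple final concentrations; growth by OD600.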
# ClpP mod = qHTS Assay for Activators of ClpP. purified B. subtilis ClpP, FRET peptide cleavage, 20 min. Potency, µM (titrated, usually from 57.5 µM), for the others: at the highest dose activity change, negative = active. 340,000 tested, 1.9% active. AID 651965, 2013; active = well fitted falling curve with a large enough effect; inconclusive = small, poorly fitted or top-dose-only effect; inactive = no such curve, though single readings can be large or run the other way; note: the source files actives as falling curves though it sought activators and does not explain the sign; nearly all actives have a fitted effect of over 65% in size
# Target sequence (P80244 whole entry, looked up): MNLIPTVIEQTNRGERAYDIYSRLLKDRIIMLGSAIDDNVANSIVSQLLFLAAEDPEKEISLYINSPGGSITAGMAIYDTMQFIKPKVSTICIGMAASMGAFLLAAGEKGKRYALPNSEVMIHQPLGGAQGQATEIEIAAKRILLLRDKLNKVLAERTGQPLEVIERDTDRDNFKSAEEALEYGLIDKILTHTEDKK
#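 Buffer: 100 mM Tris/HCl pH8, 100 mM KCl, 0.05% low protease BSA, 2.5% glycerol, 0.01% Tween-20. ClpP 10 microg/mL final; 20 min RT; delta FRET normalized to ADEP and DMSO controls.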
# Active calls of the source: *; i = inactive; ? = inconclusive; . = not tested or not shown. In the library only some 3.6% were active in any assay of this set; here they are far more common. Unless noted, calls come from the whole dose curve; as a rule, active = well fitted curve in the direction sought with a large enough effect; inconclusive = small, poorly fitted or top-dose-only effect, or another doubt; inactive = no such curve, though single readings can be large; an effect the other way counts as inactive or inconclusive. Potency is the fitted concentration of half-maximal effect.
SMILES,TDP-43 yeast inh,Abeta yeast res,aSyn rescue,MmCpn inh,FUS suppressor,ClpP mod
CC1CN(C(=O)/C=C/c2ccc3c(c2)OCO3)CC(C)O1 (stereo not given),-10%,i,6%,4%,i,28µM*
Cc1ccc(-c2nc(C)c(CCNC(=O)c3cccs3)s2)cc1,16µM*,i,-19%,.,i,4%
CCn1c2c(c(=O)n3ncc(C(=O)Nc4cccc(Cl)c4C)c13)CN(Cc1ccc(OC)cc1)CC2,-12%,i,.,.,?,?
O=C(C=Cc1ccccc1)Nc1ccccc1,-20%,i,-28%,.,i,0%
O=C(Nc1nonc1-c1ccc(Br)cc1)c1ccco1,26%,i,.,.,i,1%
Cc1ccc(S(=O)(=O)c2cn(C)c3cc(N4CCOCC4)c(F)cc3c2=O)cc1,5%,i,-2%,-2%,i,-23%
CCC(=O)N1N=C(c2cccs2)CC1c1ccc(C)cc1 (stereo not given),20µM*,i,16%,-3%,i,4%
COCCNC(=O)[C@@H]1CSC2c3ccc(OC)c(OC)c3C(=O)N21 (stereo not given in full),2.8µM*,i,-4%,-3%,i,-11%
CCOc1ccc(NC(=O)CC2C(=O)OCCN2CC)cc1 (stereo not given),?,i,.,.,i,-1%
Fc1cccc(Cl)c1CSc1nnc(CNc2ccccc2)o1,18µM*,i,?,0%,i,-1%
Cc1c(C)n(Cc2ccc(F)cc2)c2ccc(C(=O)N3CCN(c4ccc(F)cc4)CC3)cc12,-1%,i,.,.,i,-26%
CCOc1ccc2cc(-c3nnc(Nc4ccccc4F)s3)c(=O)oc2c1,0%,i,.,.,i,-5%
Cc1cc(O)c(C(c2ccccc2)N2CCN(c3ccc(F)cc3)CC2)c(=O)n1Cc1ccco1 (stereo not given),17%,i,.,.,i,0%
Cc1ccc(NC(=O)CSc2nc(N)c3cc4c(nc3n2)CCCC4)cc1,11%,i,2%,-3%,.,-13%
COc1nnc(-c2ccc(N3CCOCC3)c(NC(=O)C3CCCCC3)c2)c2ccccc12,-2%,i,0%,0%,i,-1%
Cc1ccc(Nc2c(-c3ccc(C)o3)nc3cnccn23)cc1,22µM*,i,-86%,0%,i,-3%
CN(C)c1ccc(/C=C/c2sc3ccccc3[n+]2Cc2ccccc2)cc1,.,.,-3%,.,.,3%
Brc1ccc(NCc2cccc3ccccc23)nc1,?,i,.,0%,i,-4%
COc1ccc(OCc2ccc(C(=O)O)cc2)cc1,14µM*,i,6%,2%,i,2%
COC(=O)c1cc2c(ccn2-c2ccc(F)cc2)n1Cc1cccc(OC)c1,11%,i,15%,0%,.,28µM*
Cc1ccc(S(=O)(=O)N2CCN(c3nc(N(C)c4cc(Cl)ccc4O)nc4ccccc34)CC2)cc1,.,.,2%,.,.,-2%
Cc1cc(=O)oc2c(C)c3occc3cc12,2.5µM*,?,?,-2%,i,.
O=C(C[n+]1ccc2ccccc2c1)c1ccc(F)cc1,.,.,.,.,.,68%
O=C(C1CCCCC1)N1C[C@@H](n2cc(-c3ccc(F)cc3)nn2)[C@H](O)C[C@@H]1c1ccc(Cl)cc1,22µM*,i,2%,.,i,-1%
Cc1cc(N2CCN(Cc3cn(C)nc3-c3cccc(Cl)c3)CC2)cc(C)n1,13%,i,0%,1%,i,.
SMILES,TDP-43 yeast inh,Abeta yeast res,aSyn rescue,MmCpn inh,FUS suppressor,ClpP mod
CN(CC(=O)Nc1ccc(Br)cc1)S(=O)(=O)c1cccc2nsnc12,22µM*,i,.,.,i,0%
CC(C)c1ccc(NC(=O)CSc2nnc(-c3ccccc3)n2C)cc1,.,.,-5%,.,.,0%
Cn1nc(-c2ccc(OCC(=O)Nc3ccc(Cl)cc3)cc2)c2ccccc2c1=O,0%,i,.,.,i,?
COc1ccccc1C(=O)Nc1cccc(OCc2cc(=O)n3c4c(sc3n2)CCCC4)c1,7%,i,.,.,i,-17%
CC(=O)C1=C(c2ccc(Cl)cc2)N(C(C)=O)n2c(nnc2C2CCCCC2)S1,19%,i,.,.,i,-3%
COC(=O)Cn1c(=NC(=O)c2ccc(S(=O)(=O)N3CCc4ccccc4C3)cc2)sc2cc(OC)ccc21,7%,i,2%,-24%,.,-23%
CCOc1ccc(-c2cc(C(=O)O)c3ccccc3n2)cc1,-8%,i,-15%,-4%,i,35µM*
Cc1ccc(NC(=O)CSc2c3c(nc4ccccc24)CCCC3)cc1F,0%,i,.,.,i,-3%
COc1cc(C(O)c2nc(-c3cccc(C(C)C)c3)cs2)ccc1F (stereo not given),22µM*,i,-20%,.,i,-1%
Cc1nn(C)cc1CN(C)C(=O)CC12CC3CC(CC(C3)C1)C2,22µM*,i,-1%,-1%,.,-20%
COc1ccc(/C=N/NC(=O)c2ccccc2Cl)cc1CSc1nc2ccccc2s1,-10%,i,12%,-4%,?,-30%
CCOC(=O)Cc1cc(=O)n2[nH]c(-c3ccc(C)cc3)cc2n1,-15%,i,-3%,-1%,i,?
Cc1ccnc2nc(C(=O)OCCOc3ccccc3)nn12,-3%,i,-14%,-1%,i,1%
Cc1cccc(NC(=O)CSCC(=O)N(C)Cc2ccc(Cl)c(Cl)c2)c1,25µM*,i,14%,-1%,i,-2%
CCOC(=O)c1c(C)[nH]c(CCC(=O)NCc2ccccc2Cl)c1C,26%,i,.,.,i,0%
Fc1ccc(NC(=S)Nc2nccs2)cc1,22µM*,?,-12%,-3%,i,1%
CCOc1ccc(-c2csc(NC(=O)CSC3=NC(=O)CN3C(C)=O)n2)c2ccccc12,-14%,i,-9%,-2%,i,0%
